Each structure is given as a SMILES string. Among all 190,000 compounds or so, about 4,100 (2.2%) were called active. Shown is part of a subset that was picked to be rich in actives. A number with no mark means an inactive call.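 Rule for the calls: active = thallium flux slope and its plate-corrected score both differing from the plate sample mean at a set confidence after two filtering rounds, in either direction; inactive = the rest.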

Results on ten compounds are retold here after PubChem BioAssay AID1456 (Vanderbilt High Throughput Screening Facility, 2008).

For the assay, the target named is Solute carrier family 12 member 5 (Homo sapiens) (UniProt Q9H2X9). Description: KCC2 cotransporter modulators, thallium flux, primary screen, cell-based, HEK293 KCC2, FluoZin-2 fluorescence, MLSMR (AID 1456).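 Note: slope of fluorescence scaled to starting intensity during 10 to 20 s after thallium.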 The note with it: KCC2 cells, thallium flux FluoZin-2 fluorescence; at 10 µM.
Solute carrier family 12 member 5 (Homo sapiens), sequence (Q9H2X9 whole entry, looked up): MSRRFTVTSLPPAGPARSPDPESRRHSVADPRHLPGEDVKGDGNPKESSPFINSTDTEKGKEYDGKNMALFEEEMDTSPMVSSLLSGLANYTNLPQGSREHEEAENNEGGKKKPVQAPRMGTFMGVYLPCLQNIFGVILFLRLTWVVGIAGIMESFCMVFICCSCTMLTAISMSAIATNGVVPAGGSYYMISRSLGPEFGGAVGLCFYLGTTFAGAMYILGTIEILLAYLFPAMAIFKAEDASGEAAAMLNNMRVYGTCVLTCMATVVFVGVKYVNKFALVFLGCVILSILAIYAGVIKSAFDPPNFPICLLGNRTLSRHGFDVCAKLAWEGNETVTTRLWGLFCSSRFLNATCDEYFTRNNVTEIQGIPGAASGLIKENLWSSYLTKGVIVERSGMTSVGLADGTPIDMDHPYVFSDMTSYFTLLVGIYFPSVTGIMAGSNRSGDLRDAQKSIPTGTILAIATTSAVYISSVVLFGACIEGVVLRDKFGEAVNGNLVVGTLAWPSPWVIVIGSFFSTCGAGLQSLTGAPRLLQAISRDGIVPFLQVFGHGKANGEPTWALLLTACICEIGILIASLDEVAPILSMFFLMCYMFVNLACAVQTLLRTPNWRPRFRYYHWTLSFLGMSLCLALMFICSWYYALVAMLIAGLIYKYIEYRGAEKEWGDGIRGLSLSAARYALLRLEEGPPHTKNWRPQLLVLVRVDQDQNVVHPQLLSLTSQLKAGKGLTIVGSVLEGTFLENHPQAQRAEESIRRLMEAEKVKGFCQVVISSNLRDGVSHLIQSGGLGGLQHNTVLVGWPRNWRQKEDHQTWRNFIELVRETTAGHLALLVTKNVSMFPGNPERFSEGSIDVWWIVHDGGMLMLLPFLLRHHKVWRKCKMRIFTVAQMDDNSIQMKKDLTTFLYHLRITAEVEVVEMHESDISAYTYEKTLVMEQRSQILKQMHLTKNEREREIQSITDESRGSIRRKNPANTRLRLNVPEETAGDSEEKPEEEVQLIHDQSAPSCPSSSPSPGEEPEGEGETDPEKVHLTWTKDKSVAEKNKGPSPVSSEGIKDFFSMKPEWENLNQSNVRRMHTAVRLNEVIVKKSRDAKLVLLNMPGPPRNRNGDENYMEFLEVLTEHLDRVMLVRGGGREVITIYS
Take `CCC1(C)CC(CCNCc2ccc(N(C)C)cc2)(c2ccc(F)cc2)CCO1` (stereo not given): the B-score of Tl+ flux slope (higher = more flux/activation; lower = inhibition) is 1.55.

Regarding `CCCCC(=O)N/N=C/c1c(O)n(-c2ccccc2)c(=O)[nH]c1=O`, the B-score of Tl+ flux slope (higher = more flux/activation; lower = inhibition) was -0.272.

Consider `Cc1ccc(CN2CCCC(C(=O)c3ccc4c(c3)OCO4)C2)cc1C` (stereo not given), for which the B-score of Tl+ flux slope (higher = more flux/activation; lower = inhibition) was -0.421.

On to `COc1cc(OC)cc(C2(C#N)CCN(C)CC2)c1`, for which the B-score of Tl+ flux slope (higher = more flux/activation; lower = inhibition) is -0.32.

For `COc1cc(-n2c(=S)[nH]c3ccc(C)cc3c2=O)c(Cl)cc1Cl`, the B-score of Tl+ flux slope (higher = more flux/activation; lower = inhibition) is 69.6 (active).

`CNC(=O)O/N=C(\N)Cc1csc2ccccc12`: the B-score of Tl+ flux slope (higher = more flux/activation; lower = inhibition) was 0.111.

As to `O=C(CSC1c2ccccc2-c2ccccc21)N/N=C/c1ccccc1`, the B-score of Tl+ flux slope (higher = more flux/activation; lower = inhibition) is 2.57 (active).

Regarding `COc1cccc(CN2CCCC(C(=O)c3ccccc3SC)C2)c1O` (stereo not given), the B-score of Tl+ flux slope (higher = more flux/activation; lower = inhibition) is -3.42.

For `c1cc2c(cc1[C@H]1OC[C@H]3[C@@H]1CO[C@@H]3c1ccc3c(c1)OCO3)OCO2`, the B-score of Tl+ flux slope (higher = more flux/activation; lower = inhibition) was 0.711.

`CSc1ccc(C(=O)C2CCCN(Cc3ccn[nH]3)C2)cc1` (stereo not given): the B-score of Tl+ flux slope (higher = more flux/activation; lower = inhibition) was 0.628.
